These results are taken from PubChem BioAssay.

Assay [1] is described as follows: rapamycin-like changes in RPL19A-GFP expression – cell-based, S. cerevisiae, multiplex flow cytometry, primary screen (AID 1862; in the data active = percent of DMSO control GFP below about 86%;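 note: lower values mimic rapamycin by blocking the RPL19A rise seen in DMSO cells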). The conditions noted are these: S. cerevisiae RPL19A-GFP strain, flow cytometry fluorescence, 3 h; at 10 µM; stronger effect = lower value.
The nature of assay [2]: TOR pathway GLN3 branch reporter MEP2-GFP changes – S. cerevisiae, multiplex flow cytometry, primary screen (AID 1867;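 active = GFP response, as percent of the DMSO control, above the screen-wide mean plus 3 SD, about 139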;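 note: median GFP channel fluorescence of barcode-gated MEP2-GFP cells measured by flow cytometry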). The following applies: S. cerevisiae MEP2-GFP strain, 3 h, at 10 µM, stronger effect = higher value, 100% means same as DMSO wells.
Assay [3] can be described thus: TOR pathway RTG branch CIT2 reporter changes – S. cerevisiae, GFP fusion, multiplex flow cytometry, primary screen (AID 1870;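 active = percent response above a set limit, the screen-wide mean plus 3 SD, cut at about 130% in these data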;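 note: barcoded CIT2-GFP strain pooled with four other GFP strains with rapamycin as positive control; median GFP fluorescence per well over plate mean of DMSO wells so 100% = DMSO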). The conditions noted are these: S. cerevisiae CIT2-GFP expression, 3 h, at 10 µM, stronger effect = higher value.
The nature of assay [4]: TOR pathway LAP4-GFP level changes – S. cerevisiae, multiplex flow cytometry, primary screen (AID 1873;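 active = GFP signal, as percent of the solvent control, above the screen mean plus 3 SD, about 149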). The conditions noted are these: S. cerevisiae LAP4-GFP expression, 3 h, at 10 µM, stronger effect = higher value.
Assay [5] can be described thus: yeast AGP1-GFP level changes, GLN3 branch – cell-based, multiplex flow cytometry, S. cerevisiae, primary screen (AID 1887;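 active = GFP signal above the screen-wide mean plus 3 SD, that is over about 124.5% of the solvent control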;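 note: AGP1-GFP fusion strain of S. cerevisiae within a five-strain barcoded multiplex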). The following applies: 3 h, at 10 µM, stronger effect = higher value.
Assay [6] is described as follows: hit retest on RPL19A-GFP reporter strain – cell-based, S. cerevisiae, flow cytometry, cherry picks, mother/daughter gates, confirmation (AID 2270;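 active = GFP response below 50% of the DMSO control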). The conditions noted are these: 3 h, at 10 µM, stronger effect = lower value, 100 = same GFP as DMSO wells.
A short description of assay [7]: yeast TOR pathway reporter LAP4-GFP change – cell-based, cherry picks, flow cytometry, mother/daughter gates, confirmation (AID 2271;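 active = GFP response above 150% of the DMSO control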;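 note: ratio of sample to DMSO plate mean so 100% equals DMSO level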). The conditions noted are these: S. cerevisiae LAP4-GFP strain, 3 h, at 10 µM, stronger effect = higher value, 100 means same as DMSO control.
Assay [8] can be described thus: TOR pathway reporter MEP2-GFP, retest of hits – S. cerevisiae, flow cytometry GFP, cherry picks, confirmation (AID 2272;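 active = GFP response above 150% of the DMSO control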;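 note: ratio of well signal to plate DMSO mean so 100% equals DMSO level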). The conditions noted are these: S. cerevisiae MEP2-GFP strain, 3 h, at 10 µM, stronger effect = higher value.
The nature of assay [9]: TOR pathway CIT2 reporter hit retest – S. cerevisiae, GFP fusion, cherry picks, mother/daughter gates, confirmation (AID 2274;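 active = GFP response above 150% of the DMSO level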). The following applies: S. cerevisiae CIT2-GFP strain, flow cytometry, 3 h, at 10 µM, stronger effect = higher value.
The nature of assay [10]: reduced mouse 2C T cell binding to pMHC/ICAM-1 vesicles – MLPCN validation set, flow cytometry, LFA-1/ICAM-1 modulator project, pilot screen (AID 2523;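 active = response below a set limit, under 55% cells CD8-positive and vesicle-bound, and CD8 cells' 90th-percentile brightness under 279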;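 for vesicle binding response: mean PE anti-B7-1 fluorescence of CD8+ cells relative to row control; 100% = QL9-loaded vesicles with DMSO vehicle in the same plate row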). The conditions noted are these: 2C mouse CD8+ T cells, at 7 µM, stronger effect = lower value; double positive events: measured here: CD8+/vesicle+ event percentage.
Assay [11] has as its target Regulator of G-protein signaling 16 (Homo sapiens) (UniProt O15492). Nature of the assay: small molecules altering RGS protein interactions with GNAO1 – biochemical, multiplexed beads, flow cytometry, RGS4/7/8/16/19, primary screen (AID 1504).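 Note: fluorescently labeled Galpha-o bound to GDP with aluminium fluoride binding biotinylated RGS beads.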 The following applies: multiplexed bead flow cytometry, measured here: RGS16 interaction, at 10 µM.
The target in assay [12] is Regulator of G-protein signaling 19 (Homo sapiens) (UniProt P49795). The assay is described as above. The conditions noted are these: multiplexed bead flow cytometry, measured here: RGS19 interaction, at 10 µM.
Assay [13] concerns the target Regulator of G-protein signaling 7 (Homo sapiens) (UniProt P49802). Described as above. The conditions noted are these: multiplexed bead flow cytometry, measured here: RGS7 interaction, at 10 µM.
Assay [14] addresses Regulator of G-protein signaling 8 (Homo sapiens) (UniProt P57771). The assay is described as above. The following applies: multiplexed bead flow cytometry, measured here: RGS8 interaction, at 10 µM.
Assay [15] can be described thus: interference with biotin-avidin bead interaction – biochemical, flow cytometry, bead-based, counter-screen for RGS protein interaction modulators (AID 1783;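 active = inhibition above 50%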;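 note: median green fluorescence of gated singlet beads compared with DMSO control wells; 0% = DMSO wells and 100% = complete loss of bead fluorescence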). The conditions noted are these: streptavidin beads, fluorescein-biotin binding; at 10 µM, stronger effect = higher value.
Assay [16] deals with Guanine nucleotide-binding protein G(o) subunit alpha (Homo sapiens) (UniProt P09471). As to the kind of experiment: retest of RGS8-Galphao interaction hits – biochemical, multiplexed bead flow cytometry, single concentration, confirmation (AID 1836; in the data active = binding response below about 72% or above about 130%; inactive = in between;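 note: Galphao activated as GDP AlF4 complex before binding bead RGS8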). The following applies: bead-based flow cytometry RGS8-Galphao binding, fluorescence; at 10 µM; actives lie on both sides.
For assay [17] the target is unchanged. Nature of the assay: retest of RGS7-Galphao interaction hits – biochemical, multiplexed bead flow cytometry, single concentration, confirmation (AID 1837; in the data active = response below about 75% or above about 130%; inactive = in between;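 note: fluorescent Galphao activated with GDP and aluminum fluoride binding bead-coupled RGS7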). The conditions noted are these: bead-based flow cytometry RGS7-Galphao binding; at 10 µM; actives lie on both sides.
Assay [18] deals with Regulator of G-protein signaling 16 (Homo sapiens) + Guanine nucleotide-binding protein G(o) subunit alpha (Homo sapiens) (UniProt O15492+P09471). As to the kind of experiment: RGS16 and Galphao interaction regulators – biochemical, single concentration, multiplexed bead flow cytometry, confirmation (AID 1838; in the data active = response below about 74% or above about 130%; inactive = in between;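 note: Galphao activated as the GDP aluminium fluoride complex binding bead-coupled RGS16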). The conditions noted are these: bead-based flow cytometry, at 10 µM, actives lie on both sides.

Assay [19] deals with Guanine nucleotide-binding protein G(o) subunit alpha (Homo sapiens) (UniProt P09471). Nature of the assay: RGS4 and Galphao interaction regulators – biochemical, single concentration, multiplexed bead flow cytometry, confirmation (AID 1840). The conditions noted are these: at 10 µM, actives lie on both sides.
The target in assay [20] is Guanine nucleotide-binding protein G(o) subunit alpha (Homo sapiens) + Regulator of G-protein signaling 19 (Homo sapiens) (UniProt P09471+P49795). As to the kind of experiment: RGS19 interaction with Gαo, hit retest – biochemical, single point, multiplexed bead flow cytometry, confirmation (AID 1841; in the data active = response below about 50% or above about 160%; inactive = in between;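 note: 100% = no compound control and 0% = blank background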). The following applies: bead-based flow cytometry RGS19-Galphao binding; at 10 µM; actives lie on both sides.

[21] abbreviates: measured here: daughter cell gate.
[22] abbreviates: measured here: mother cell gate.
[23] abbreviates: measured here: daughter cell gate response.
The mark [24] stands for this setting: measured here: mother cell gate response.

Structures are written as SMILES. Records with an inconclusive call do not appear. The list shows a part of the results. Active and inactive are the calls of the source. Cut-off read from the data, not from the text of the source, unless noted: active = binding response below about 74% or above about 130%; inactive = in between.

Chain of Regulator of G-protein signaling 16 (Homo sapiens) + Guanine nucleotide-binding protein G(o) subunit alpha (Homo sapiens) (O15492 whole entry, looked up): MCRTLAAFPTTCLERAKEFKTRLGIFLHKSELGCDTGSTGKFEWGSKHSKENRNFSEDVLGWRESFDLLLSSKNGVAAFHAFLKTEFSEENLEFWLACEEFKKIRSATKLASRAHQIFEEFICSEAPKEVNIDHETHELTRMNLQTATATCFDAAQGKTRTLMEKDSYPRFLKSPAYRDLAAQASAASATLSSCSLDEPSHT
Chain of Regulator of G-protein signaling 16 (Homo sapiens) + Guanine nucleotide-binding protein G(o) subunit alpha (Homo sapiens) (P09471 whole entry, looked up): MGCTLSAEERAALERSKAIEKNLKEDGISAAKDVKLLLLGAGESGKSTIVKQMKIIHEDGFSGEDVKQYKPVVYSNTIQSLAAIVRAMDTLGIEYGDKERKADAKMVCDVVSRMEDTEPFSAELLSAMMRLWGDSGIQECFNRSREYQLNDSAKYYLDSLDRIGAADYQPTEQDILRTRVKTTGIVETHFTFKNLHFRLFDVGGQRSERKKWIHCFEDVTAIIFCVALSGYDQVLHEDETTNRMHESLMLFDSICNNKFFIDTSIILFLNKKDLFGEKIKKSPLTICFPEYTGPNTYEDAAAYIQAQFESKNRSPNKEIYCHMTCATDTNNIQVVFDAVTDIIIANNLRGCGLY
Chain of Guanine nucleotide-binding protein G(o) subunit alpha (Homo sapiens) + Regulator of G-protein signaling 19 (Homo sapiens) (P09471 whole entry, looked up): as above
Chain of Guanine nucleotide-binding protein G(o) subunit alpha (Homo sapiens) + Regulator of G-protein signaling 19 (Homo sapiens) (P49795 whole entry, looked up): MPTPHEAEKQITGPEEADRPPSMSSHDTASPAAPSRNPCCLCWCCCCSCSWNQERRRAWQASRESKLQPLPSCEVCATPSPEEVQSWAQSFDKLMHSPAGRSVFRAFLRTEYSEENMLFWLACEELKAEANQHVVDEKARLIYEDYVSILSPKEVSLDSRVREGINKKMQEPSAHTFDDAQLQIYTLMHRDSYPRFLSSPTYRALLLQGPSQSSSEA
Chain of Guanine nucleotide-binding protein G(o) subunit alpha (Homo sapiens) (P09471 whole entry, looked up): as the sequence (P09471 whole entry, looked up) above

Turning to `O=C(/C=C/c1ccccc1)c1ccccc1`, the percent of DMSO control GFP in assay [1] is 92.8% (inactive). Further, the GFP response vs DMSO in assay [2] is 139% (inactive); in assay [4], 79.8% (inactive); in assay [6], 98% (inactive); in assay [6] (setting [21]) it was 100%; in assay [6] (setting [22]), 97.1%; in assay [8], 104% (inactive). Besides, in [3], the percent response of DMSO control is 96.6% (inactive). Moreover, the GFP response, % of DMSO in [5] is 87.5% (inactive); in assay [9] it was 102% (inactive); in assay [9] (setting [21]) it was 106%; in assay [9] (setting [22]), 99.1%. Moreover, the GFP response relative to DMSO in [7] is 97.7% (inactive); in assay [7] (setting [23]) it was 96.5%; in assay [7] (setting [24]) it was 94.6%. The compound also came in with a double positive events in assay [10] of 68%. For the same compound, the vesicle binding response in assay [10] was 126% (inactive).
Take `C[C@]12CCC(=O)C=C1[C@H](O)C[C@@H]1[C@@H]2[C@@H](O)C[C@@]2(C)[C@H]1CC[C@]2(O)C(=O)CO`: in [1], the percent of DMSO control GFP is 106% (inactive). Further, the GFP response vs DMSO in [2] was 105% (inactive); in assay [4], 102% (inactive); in [6], 99.1% (inactive); in [6] (setting [21]) it was 99.1%; in assay [6] (setting [22]) it was 99.2%; in assay [8], 99.5% (inactive). For the same compound, the percent response of DMSO control in [3] is 102% (inactive). In addition, the GFP response, % of DMSO in assay [5] was 107% (inactive); in [9], 102% (inactive); in [9] (setting [21]) it was 104%; in [9] (setting [22]), 101%. The GFP response relative to DMSO in assay [7] is 97.7% (inactive); in assay [7] (setting [23]) it was 97.9%; in assay [7] (setting [24]), 95.6%. In addition, the double positive events in [10] is 63.9%. Moreover, the vesicle binding response in [10] is 182% (inactive).
In the case of `COc1ccccc1-n1c(-c2cc(-c3ccco3)[nH]n2)n[nH]c1=S`, the RGS16–Galpha-o binding response in assay [11] is -1.14%. In [12], this compound registered an RGS19–Galpha-o binding response of 531%. Further, the RGS7–Galpha-o binding response in [13] is -527%. Further, the RGS8–Galpha-o binding response in assay [14] was found to be 6.3%. The inhibition in assay [15] is 0.5% (inactive). In addition, the binding response (% of control) was 83.6% (inactive) in [16] and 98.3% (inactive) in assay [19]. The response (percent of control binding) is 99.5% (inactive) in [17] and 68.6% (inactive) in [20]. Besides, in assay [18], the response (% of control binding) is 82.6% (inactive).
Take `CCCOc1ccc(Cc2c(Cl)nc(SC)nc2NC)cc1`: the inhibition in assay [15] is -0.2% (inactive). Moreover, the binding response (% of control) in [16] is 102% (inactive); in [19], 101% (inactive). Moreover, the response (percent of control binding) in assay [17] is 94.9% (inactive); in [20], 67.1% (inactive). Besides, the response (% of control binding) in assay [18] is 99.9% (inactive).
`Nc1ccc(C(=O)OCC(=O)NC2CCS(=O)(=O)C2)cc1[N+](=O)[O-]` (configuration not stated): the RGS16–Galpha-o binding response in assay [11] is -10.3%. The compound further had an RGS19–Galpha-o binding response in assay [12] of 179%. In assay [13], the RGS7–Galpha-o binding response was 289%. Moreover, in assay [14], the RGS8–Galpha-o binding response came out at 6.98%. Moreover, the inhibition in assay [15] was -1.4% (inactive). Further, the binding response (% of control) in assay [16] is 101% (inactive); in assay [19], 100% (inactive). The response (percent of control binding) in assay [17] and in assay [20] was 103% (inactive) each time. The response (% of control binding) in assay [18] is 99.9% (inactive).
Regarding `O=c1cnn([C@@H]2O[C@H](CO)[C@@H](O)[C@H]2O)c(=O)[nH]1`, the percent of DMSO control GFP in assay [1] was 84.9% (active). Besides, the GFP response vs DMSO is 88.8% (inactive) in assay [2]; 129% (inactive) in [4]; 80.6% (inactive) in assay [6]; 81% in [6] (setting [21]); 81.6% in assay [6] (setting [22]); 93.3% (inactive) in assay [8]. Moreover, in [3], the percent response of DMSO control is 80.8% (inactive). The GFP response, % of DMSO in [5] is 98% (inactive); in assay [9] it was 77.7% (inactive); in assay [9] (setting [21]) it was 77.9%; in [9] (setting [22]), 74.6%. Further, the GFP response relative to DMSO in assay [7] is 109% (inactive); in assay [7] (setting [23]) it was 104%; in assay [7] (setting [24]) it was 109%. In assay [10], the double positive events came out at 62.2%. Besides, the vesicle binding response in assay [10] was 127% (inactive).
Regarding `O=C(NCc1ccc(F)cc1)C1CCC(CNc2c(N3CCOCC3)c(=O)c2=O)CC1` (configuration not stated), in [11], the RGS16–Galpha-o binding response is 3.97%. The compound also came in with an RGS19–Galpha-o binding response in [12] of 357%. The RGS7–Galpha-o binding response in [13] is -657%. In addition, in assay [14], the RGS8–Galpha-o binding response turned out to be 8.33%. Moreover, the inhibition in assay [15] was 0% (inactive). Besides, the binding response (% of control) in [16] and in assay [19] was 101% (inactive) in each case. Moreover, the response (percent of control binding) in assay [17] is 100% (inactive); in assay [20], 98.1% (inactive). The response (% of control binding) in assay [18] was 98.7% (inactive).
